# According to the supplement of paper PMC8728848:
# This excerpt belongs to a sample that is enriched for the strongest signals.
# B1: Epa1-NP-mutant-E227G (Candida glabrata), Q6VBJ0 (protein)
# chain: MILNPALFLNKCVCIYTTLILLLLTNGGYATSSNDISLASKDPTTFPLGCSPDITTPKKGLSMELYSYDFRKKGSYPCWDAAYLDPNYPRTGYKSHRLLAKVDGVTGNINFYYHATKGCTPQLGHLPASYNYPKPLTMTNFTMLLYGYFRPKVTGFHTFTISADDLLFVNFGAGNAFDCCRRDSSADHFGNYQAYAIWGSKTAKDELTVHLDAGVYYPIRLFYNNRGYDGALSFTFKTESNENTVSDFSEYFFSLDDTEEGCPGLISYDSSCASVKTSKIIGIDYHTETPNENLVPITKTIYHLGIPCTGTTTTPLCGSGFYDPLANKCVTINTSSTSSVTKTTSHTTSKEVSFHSSISSQKTLIPKSIPSPYGPIKSQSIPTEMETSSEISSSEYAFSDVISTPSHSPYTKKHSSLNSSSYTSTVIHSLTSYSISQGIFSTSLSEQNITSKSSTDKFSTATSMSNNITQSSIIISQFSTNNENYTTTSMHTSSDKISTETLNNSISTTTSILFSNSSTILKNNTTIISSDKDTHYHPVNPTIVCSTNKTEIICASITQPSISNSNNHWSSSVLKFNSTTVRSTLPSSAGSNETSINVPFSSSTESNTSTSSTSTSNSKMVRSTLPSSAGSNETSISVPFSSSTESNTSTSSTSTSNSKMVRSTLPSSAGSNETSINVPFSSSTESNTSTSSTSTSNSKTVRSTPFSSAGIIMTSLSQRNNKSASSYASSNSKCYNTADSCRKVHSTPSYLLTSSYTSEGVDYDCSLVSTKLKINDTNCVNNKHTTKSCLKTSVTTTIPTLEIKTARKSSSNTIGLHSYPTSSPNKSISSAPIIGYISSFKTIKTASPSYQTSDLTTITTITSLNNPGSTAVENTHESNDKSRKTSSNDISSKHSVIKETKDAVESSNKSHQTNTLKCSSIIIASSSHNSYESLGGTTLTLTLSKVYSPQNNDTLPFLEISEVNPSRTVLPESSKMMQYLTSTEERNKTARNTIATNIVSISTFHFEGEGNAIRMGYTQLLLMLIGIIVMNIGT
# Columns and labels:
# Assay in all cases: glycan array binding signal (z-score within array); higher = stronger binding
# Conditions in all cases: glycan notation: IUPAC condensed, linker removed; mutation: E227G
# [1] = target: GalNAc3S(b1-4)[Fuc(a1-3)]GlcNAc
# Procedure, shortened: (§1)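 Glycan array data came from 3228 arrays in the Consortium for Functional Glycomics database, and only arrays with an available protein sequence were kept. Glycan names were put into IUPAC-condensed notation, and columns mapping to the same glycan were averaged. The binding signal is a within-array Z-score, averaged across arrays of one protein sequence run at different concentrations or buffers and across linkers. A negative Z-score can be read as non-binding.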
# Glc(a1-4)Glc = target: Glc(a1-4)Glc
# Procedure, shortened: as §1
# GlcA(b1-3)Gal = target: GlcA(b1-3)Gal
# Procedure, shortened: as §1
# [2] = target: GlcNAc(b1-2)Man(a1-3)[GlcNAc(b1-4)][GlcNAc(b1-2)Man(a1-6)]Man(b1-4)GlcNAc(b1-4)[Fuc(a1-6)]GlcNAc
# Procedure, shortened: as §1
# GlcNAc(b1-3)Gal(b1-4)Glc = target: GlcNAc(b1-3)Gal(b1-4)Glc
# Procedure, shortened: as §1
# [3] = target: GlcNAc(b1-3)Gal(b1-4)GlcNAc(b1-3)Gal(b1-4)GlcNAc(b1-2)Man(a1-3)[GlcNAc(b1-3)Gal(b1-4)GlcNAc(b1-3)Gal(b1-4)GlcNAc(b1-2)Man(a1-6)]Man(b1-4)GlcNAc(b1-4)[Fuc(a1-6)]GlcNAc
# Procedure, shortened: as §1
# [4] = target: GlcNAc(b1-3)Gal(b1-4)GlcNAc(b1-3)GalNAc
# Procedure, shortened: as §1
# [5] = target: GlcNAc(b1-3)Gal(b1-4)GlcNAc(b1-6)[GlcNAc(b1-3)]Gal(b1-4)GlcNAc
# Procedure, shortened: as §1
# [6] = target: GlcNAc(b1-4)Gal(b1-4)GlcNAc
# Procedure, shortened: as §1
# [7] = target: GlcNAc(b1-4)GlcNAc(b1-4)GlcNAc
# Procedure, shortened: as §1
# [8] = target: GlcNAc(b1-4)GlcNAc(b1-4)GlcNAc(b1-4)GlcNAc(b1-4)GlcNAc
# Procedure, shortened: as §1
# GlcNAc(b1-6)GalNAc = target: GlcNAc(b1-6)GalNAc
# Procedure, shortened: as §1
# [9] = target: Kdn(a2-3)Gal(b1-4)[Fuc(a1-3)]GlcNAc
# Procedure, shortened: as §1
# [10] = target: Man(a1-2)Man(a1-3)[Man(a1-2)Man(a1-6)]Man
# Procedure, shortened: as §1
# [11] = target: Man(a1-2)Man(a1-3)[Man(a1-6)]Man(a1-6)[Man(a1-2)Man(a1-3)]Man(b1-4)GlcNAc(b1-4)GlcNAc
# Procedure, shortened: as §1
# Man(a1-3)[Man(a1-6)]Man = target: Man(a1-3)[Man(a1-6)]Man
# Procedure, shortened: as §1
# [12] = target: Man(a1-3)[Man(a1-6)]Man(a1-6)[Man(a1-3)]Man
# Procedure, shortened: as §1
# Neu5Ac(a2-3)Gal = target: Neu5Ac(a2-3)Gal
# Procedure, shortened: as §1
# [13] = target: Neu5Ac(a2-3)Gal(b1-3)GlcNAc(b1-2)Man(a1-3)[Neu5Ac(a2-3)Gal(b1-3)GlcNAc(b1-2)Man(a1-6)]Man(b1-4)GlcNAc(b1-4)GlcNAc
# Procedure, shortened: as §1
# [14] = target: Neu5Ac(a2-3)Gal(b1-3)GlcNAc(b1-3)Gal(b1-4)GlcNAc
# Procedure, shortened: as §1
# [15] = target: Neu5Ac(a2-3)Gal(b1-4)GlcNAc
# Procedure, shortened: as §1
# [16] = target: Neu5Ac(a2-3)Gal(b1-4)GlcNAc(b1-2)Man(a1-3)[Neu5Ac(a2-3)Gal(b1-4)GlcNAc(b1-2)Man(a1-6)]Man(b1-4)GlcNAc(b1-4)GlcNAc
# Procedure, shortened: as §1
# [17] = target: Neu5Ac(a2-3)Gal(b1-4)GlcNAc(b1-3)Gal(b1-4)GlcNAc(b1-2)Man(a1-3)[Neu5Ac(a2-3)Gal(b1-4)GlcNAc(b1-3)Gal(b1-4)GlcNAc(b1-2)Man(a1-6)]Man(b1-4)GlcNAc(b1-4)GlcNAc
# Procedure, shortened: as §1
# [18] = target: Neu5Ac(a2-3)Gal(b1-4)[Fuc(a1-3)]GlcNAc(b1-3)Gal(b1-4)GlcNAc
# Procedure, shortened: as §1
# [19] = target: Neu5Ac(a2-3)Gal(b1-4)[Fuc(a1-3)]GlcNAc(b1-6)[Gal(b1-3)]GalNAc
# Procedure, shortened: as §1
# [20] = target: Neu5Ac(a2-3)[GalNAc(b1-4)]Gal(b1-4)GlcNAc
# Procedure, shortened: as §1
# [21] = target: Neu5Ac(a2-6)Gal(b1-4)GlcNAc(b1-2)Man(a1-3)[Gal(b1-4)GlcNAc(b1-2)Man(a1-6)]Man(b1-4)GlcNAc(b1-4)GlcNAc
# Procedure, shortened: as §1
# [22] = target: Neu5Ac(a2-6)Gal(b1-4)GlcNAc(b1-2)[Neu5Ac(a2-6)Gal(b1-4)GlcNAc(b1-4)]Man(a1-3)[GlcNAc(b1-4)][Neu5Ac(a2-6)Gal(b1-4)GlcNAc(b1-4)Man(a1-6)]Man(b1-4)GlcNAc(b1-4)GlcNAc
# Procedure, shortened: as §1
# Neu5Ac(a2-8)Neu5Ac = target: Neu5Ac(a2-8)Neu5Ac
# Procedure, shortened: as §1
# [23] = target: Neu5Ac(a2-8)Neu5Ac(a2-3)[Gal(b1-3)GalNAc(b1-4)]Gal(b1-4)Glc
# Procedure, shortened: as §1
# [24] = target: Neu5Ac(a2-8)Neu5Ac(a2-8)Neu5Ac
# Procedure, shortened: as §1
# [25] = target: Neu5Ac9Ac(a2-3)Gal(b1-3)GlcNAc
# Procedure, shortened: as §1
# [26] = target: Neu5Gc(a2-6)Gal(b1-4)GlcNAc
# Procedure, shortened: as §1
# [27] = target: Neu5Gc(a2-8)Neu5Ac(a2-3)Gal(b1-4)GlcNAc
# Procedure, shortened: as §1
binder,measurement,setting,value
B1,glycan array binding signal (z-score),[1],-0.117
same,glycan array binding signal (z-score),Glc(a1-4)Glc,-0.175
same,glycan array binding signal (z-score),GlcA(b1-3)Gal,-0.114
same,glycan array binding signal (z-score),[2],-0.217
same,glycan array binding signal (z-score),GlcNAc(b1-3)Gal(b1-4)Glc,-0.256
same,glycan array binding signal (z-score),[3],0.132
same,glycan array binding signal (z-score),[4],-0.16
same,glycan array binding signal (z-score),[5],-0.203
same,glycan array binding signal (z-score),[6],-0.157
same,glycan array binding signal (z-score),[7],-0.161
same,glycan array binding signal (z-score),[8],-0.177
same,glycan array binding signal (z-score),GlcNAc(b1-6)GalNAc,-0.071
same,glycan array binding signal (z-score),[9],-0.097
same,glycan array binding signal (z-score),[10],-0.26
same,glycan array binding signal (z-score),[11],-0.291
same,glycan array binding signal (z-score),Man(a1-3)[Man(a1-6)]Man,-0.126
same,glycan array binding signal (z-score),[12],-0.162
same,glycan array binding signal (z-score),Neu5Ac(a2-3)Gal,-0.003
same,glycan array binding signal (z-score),[13],0.018
same,glycan array binding signal (z-score),[14],-0.256
same,glycan array binding signal (z-score),[15],-0.195
same,glycan array binding signal (z-score),[16],-0.236
same,glycan array binding signal (z-score),[17],-0.191
same,glycan array binding signal (z-score),[18],-0.14
same,glycan array binding signal (z-score),[19],-0.043
same,glycan array binding signal (z-score),[20],-0.209
same,glycan array binding signal (z-score),[21],-0.187
same,glycan array binding signal (z-score),[22],-0.059
same,glycan array binding signal (z-score),Neu5Ac(a2-8)Neu5Ac,-0.302
same,glycan array binding signal (z-score),[23],0.176
same,glycan array binding signal (z-score),[24],-0.128
same,glycan array binding signal (z-score),[25],-0.253
same,glycan array binding signal (z-score),[26],-0.199
same,glycan array binding signal (z-score),[27],-0.226
